Laboratory results as given in the supplement of paper PMC11577813, “Eurasian spruce bark beetle detects lanierone using a highly expressed specialist odorant receptor, present in several functional sensillum types” (BMC Biology, 2024).
± gives the standard deviation of the averaged measurements.

Tested on: (4S)-cis-verbenol A-neuron OSN class
Experiment: net action potential response of A-neuron (blank-subtracted) (spikes/s (Hz)); higher = stronger excitation
Conditions: 10 µg on filter paper; neuron: A neuron (large spike amplitude)
Experimental: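 Single sensillum recordings from antennal olfactory sensilla of live adult Ips typographus. Each compound was 10 µg in paraffin oil on filter paper, delivered as a 0.5 s puff. Net response = spikes in the first 0.5 s of response minus the 0.5 s pre-stimulus count, doubled to give Hz, with blank response subtracted. Values are for the large-spike A-neuron class of each of seven sensillum types that co-house the lanierone B-neuron; N = 1-4 sensilla, averaged.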

| SMILES | net action potential response |
| --- | --- |
| C=C(C)C1CC=C(C)C(=O)C1 (racemic) [(±)-Carvone] | 2 ± 4 |
| CC(=O)CC/C=C(\C)CCC=C(C)C [Geranylacetone] | 3.33 ± 6.1 |
| C=Cc1ccc(OC)cc1 [4-Vinyl anisole] | 0.667 ± 5 |
| CC12CCC(CC1=O)C2(C)C (racemic) [(±)-Camphor] | -2.67 ± 8.1 |
| CC(C)=CCC/C(C)=C/C=O [Citral (E/Z mix)] | 0 ± 3.5 |
| CC1=CCC2CC1C2(C)C (stereo not drawn) [(+)-α-Pinene] | -2 ± 7.2 |
| C=Cc1ccccc1 [Styrene] | 1.33 ± 9 |
| OCCc1ccccc1 [2-Phenylethanol] | -2 ± 6.9 |
| CC1=CC(C)(C)C=C(O)C1=O [Lanierone] | 1.33 ± 5.8 |
| CC/C=C\CCO | -0.667 ± 3.1 |
| COc1ccccc1 [Anisole] | 1.33 ± 7.6 |
| COc1ccc(C)cc1 [4-Methyl anisole] | 4.67 ± 4.6 |
| C=C1CCC2(C(C)C)CC12 (racemic) [(±)-Sabinene] | -4 ± 7.2 |
| CC1=C[C@@H](O)[C@H]2C[C@@H]1C2(C)C [(-)-trans-Verbenol] | 52.7 ± 13 |
| CC1=CCC(C(C)C)=CC1 [γ-Terpinene] | -5.33 ± 4.2 |
| CC(=O)OCCc1ccccc1 [2-Phenethyl acetate] | -2 ± 4 |
| C=C1[C@@H]2CC[C@@H](C2)C1(C)C (racemic) [(±)-Camphene] | 4 ± 3.5 |
| C=CC(C)(C)O [2-Methyl-3-buten-2-ol] | -4 ± 4 |
| CCCCCC=O [Hexanal] | 0.667 ± 5 |
| CCCCCC(O)CC (racemic) [(±)-3-Octanol] | -6.67 ± 1.1 |

| SMILES | net action potential response |
| --- | --- |
| c1ccc2c(c1)CCO2 [2,3-Dihydrobenzofuran] | 0 ± 2 |
| C[C@@H]1C(=O)C[C@H]2C[C@@H]1C2(C)C [(+)-Isopinocamphone] | -0.667 ± 4.6 |
| CC(=O)OCc1ccccc1 [Benzyl acetate] | 1.33 ± 8.1 |
| C=CC(=C)CC(O)C=C(C)C (racemic) [(±)-Ipsdienol] | -2.67 ± 2.3 |
| CC(C)CCO [3-Methyl-1-butanol] | 6 ± 7.2 |
| CC1=CCC(=C(C)C)CC1 [Terpinolene] | 0 ± 3.5 |
| CC1(C)C2CC=C(CO)C1C2 (racemic) [(±)-Myrtenol] | 4.67 ± 1.1 |
| CC1=CC(=O)[C@@H]2C[C@H]1C2(C)C [(-)-Verbenone] | 24.7 ± 25 |
| CC12CCC(CC1)C(C)(C)O2 [1,8-Cineole] | 1.33 ± 4.2 |
| C=C(C)[C@@H]1CC=C(C)CC1 [(-)-Limonene] | 0.667 ± 8.1 |
| C=CC(O)CCCCC (racemic) [(±)-1-Octen-3-ol] | 2.67 ± 3.1 |
| CCCCCCO [1-Hexanol] | -1.33 ± 4.6 |
| CC(=O)c1ccccc1 [Acetophenone] | 0.667 ± 1.1 |
| CCC1CCC2(CCCO2)O1 (racemic) [(±)-Chalcogran] | 1.33 ± 5 |
| CC(C)[C@@]12CC[C@@](C)(O)[C@@H]1C2 [(+)-trans-4-Thujanol] | -0.667 ± 3.1 |
| CCC/C=C/CO | 2 ± 4 |
| Cc1ccc(C(C)C)cc1 [p-Cymene] | -2 ± 4 |
| CC/C=C/CCO | 2.67 ± 7 |
| CCC(C)CO (racemic) [(±)-2-Methyl-1-butanol] | -1.33 ± 4.2 |
| C=C1CCC2CC1C2(C)C (stereo not drawn) [(-)-β-Pinene] | -3 ± 4.2 |
